Experimental data: PubChem BioAssay (NCI)
The panel holds about 79,000 compounds, 15% with a hit somewhere; the sample as a whole holds those more often. Unmarked numbers belong to inactive results. Activity calls are given as the source filed them. Cut-off read from the data, not from the text of the source: active = growth inhibition above about 70%; inactive = the rest.

Experiment: NCI Yeast Anticancer Drug Screen. Data for the wt2 strain (AID 169);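 note: 0% = growth of vehicle-treated yeast cultures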
Details: S. cerevisiae wt2 strain growth inhibition, hits give high values
Description: Growth inhibition of yeast strains with defined genetic alterations is measured as a screen for potential anti-cancer activity. Selected strains with alterations in DNA damage repair or cell cycle control were exposed to compounds and growth inhibition was measured relative to vehicle treated controls. The strain used in this assay is wt2

| Compound | growth inhibition (at 1.2 µM) [%] | growth inhibition (at 3.7 µM) [%] | growth inhibition (at 11.0 µM) | growth inhibition (at 33.0 µM) | growth inhibition (at 100.0 µM) |
| --- | --- | --- | --- | --- | --- |
| CC1=C2C(=C[C@@](C)(CO)[C@@H]2O)C(=O)[C@](C)(O)C12CC2 | -2 | 0 | 0% | 0% | 1% |
| O=[N+]([O-])c1ccc(C=Cc2ccccc2)cc1.[C-]#[O+].[C-]#[O+].[C-]#[O+].[Cr] | -1 | -1 | 7% | 80% (active) | 83% (active) |
| COC1CC(CC2CCC(C)C(C(C)C(=O)O)O2)OC2(OC(C)(C3CCC(C)(C4OC(C5OC(O)(CO)C(C)CC5C)CC4C)O3)CC2C)C1C (stereo not given) | -46 | -46 | -18% | 60% | 91% (active) |
| Cc1cc(N=Nc2ccccc2C)ccc1N | 2 | -7 | 4% | 96% (active) | 99% (active) |
| CCN(CCCl)CCCCNc1c2ccccc2nc2ccc(OC)cc12 | 4 | 13 | 38% | 82% (active) | 95% (active) |
| COC(=O)C1=C(C(=O)OC)SC2(S1)C(C(=O)OC)=C(C(=O)OC)Sc1c2ssc1=O | 21 | 54 | 99% (active) | 96% (active) | 89% (active) |
| CC(C)CC(NC(=O)C(N)C(C)C)C(=O)NC(CCCCN)C(=O)Nc1ccc(N(CCCl)CCCl)cc1 (stereo not given) | -89 | -88 | -86% | -74% | -78% |
| Cc1c2ccccc2cc2ccccc12 | -4 | -1 | 63% | 98% (active) | 99% (active) |
